Shown are actives, neighbours in structure and some others; about 9% of the full set was active somewhere.
BAZ2B inh: BAZ2B (human) inhibition; Potency, µM (titrated, usually from 114 µM), without a hit: at the top dose activity change, negative = inhibition, usual class: inhibitors; 4.4% of 360,000 active; AlphaScreen BAZ2B-H3K14Ac peptide displacement; Q9UIF8; AID 504333; further: on the % scale 0 is the no-effect control and ±100 the full control effect; nearly all actives have a fitted effect of over 60% in size
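Multi-concentration screen (max 110 uM) measuring displacement of acetylated histone H3 peptide from BAZ2B by AlphaScreen, using 50 nM protein, 50 nM peptide and 10 ug/mL streptavidin donor plus Ni-chelate acceptor beads.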
HP1b binding inh: HP1-beta chromodomain-methylated histone interaction inhibition; AlphaScreen HP1-beta / biotin-H3K9me3 peptide binding; Potency, µM (highest dose often 114 µM), for inactives: at the highest dose activity change, negative = inhibition, actives largely listed as inhibitors; 0.56% of 390,000 active; further: nearly all actives have a fitted effect of over 70% in size
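Compound inhibition of the preformed complex between 50 nM HP1-beta and 50 nM biotinylated H3K9me3 peptide was read by AlphaScreen. Buffer was PBS pH 7.4 with 0.01% Tween-20. Incubations ran 30 min at room temperature, with 10 ug/mL donor/acceptor beads.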
ALOX12 inh: ALOX12 (human) lipoxygenase inhibition | P18054 | purified 12hLO, xylenol orange hydroperoxide absorbance | Potency, µM (series often up to 108 µM), for the others: top-dose activity change, negative = inhibition, most hits filed as inhibitors | 1.1% of 580,000 active; further: on the % scale 0 is the no-effect control and ±100 the full control effect
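Hydroperoxide product was detected by ferrous iron/xylenol orange as the 573 to 405 nm absorbance ratio. Arachidonic acid at 40 uM (final) was turned over for 30 min at room temperature by 150 nM human 12hLO, pH 7.0 Hepes buffer, after 15 min compound preincubation.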
G9a inh: G9a (human) methyltransferase inhibition. Q96KQ7. G9a H3K9 monomethylation, AlphaScreen, 2 h. Potency, µM (series often up to 102 µM), inactives show at the highest dose activity, negative = inhibition, usual class: inhibitors. 8.8% of 350,000 active; further: on the % scale 0 is the no-effect control and ±100 the full control effect; nearly all actives have a fitted effect of over 75% in size
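Methyltransferase reactions run at room temperature for 2 h (20 nM enzyme, 500 nM biotin-H3K9 peptide, 20 uM SAM) after a 15 min compound preincubation; product detected by AlphaScreen beads and anti-H3K9me1 antibody.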
PLK1 PBD block: blocks phosphopeptide binding to human PLK1 polo-box domain; Plk1 PBD binding of FITC phosphopeptide, fluorescence polarization; Potency, µM, inactives show max response, negative = inhibition, hits mostly inhibitors; 2.8% of 360,000 active; AID 720504; further: series mostly up to about 57 µM; on the % scale 0 is the no-effect control and ±100 the full control effect; nearly all actives have a fitted effect of over 65% in size
JMJD2A Tudor: inhibitors of human JMJD2A Tudor domain | O75164 | Potency, µM (top dose mostly 114 µM), without a hit: top-dose activity change, negative = inhibition, hits mostly inhibitors | AID 504339 | AlphaScreen JMJD2A-Tudor / H3K4me3 peptide binding | 4.4% of 390,000 active; further: on the % scale 0 is the no-effect control and ±100 the full control effect; nearly all actives have a fitted effect of over 50% in size
Target sequence (O75164 whole entry, looked up, the tested form may be a part): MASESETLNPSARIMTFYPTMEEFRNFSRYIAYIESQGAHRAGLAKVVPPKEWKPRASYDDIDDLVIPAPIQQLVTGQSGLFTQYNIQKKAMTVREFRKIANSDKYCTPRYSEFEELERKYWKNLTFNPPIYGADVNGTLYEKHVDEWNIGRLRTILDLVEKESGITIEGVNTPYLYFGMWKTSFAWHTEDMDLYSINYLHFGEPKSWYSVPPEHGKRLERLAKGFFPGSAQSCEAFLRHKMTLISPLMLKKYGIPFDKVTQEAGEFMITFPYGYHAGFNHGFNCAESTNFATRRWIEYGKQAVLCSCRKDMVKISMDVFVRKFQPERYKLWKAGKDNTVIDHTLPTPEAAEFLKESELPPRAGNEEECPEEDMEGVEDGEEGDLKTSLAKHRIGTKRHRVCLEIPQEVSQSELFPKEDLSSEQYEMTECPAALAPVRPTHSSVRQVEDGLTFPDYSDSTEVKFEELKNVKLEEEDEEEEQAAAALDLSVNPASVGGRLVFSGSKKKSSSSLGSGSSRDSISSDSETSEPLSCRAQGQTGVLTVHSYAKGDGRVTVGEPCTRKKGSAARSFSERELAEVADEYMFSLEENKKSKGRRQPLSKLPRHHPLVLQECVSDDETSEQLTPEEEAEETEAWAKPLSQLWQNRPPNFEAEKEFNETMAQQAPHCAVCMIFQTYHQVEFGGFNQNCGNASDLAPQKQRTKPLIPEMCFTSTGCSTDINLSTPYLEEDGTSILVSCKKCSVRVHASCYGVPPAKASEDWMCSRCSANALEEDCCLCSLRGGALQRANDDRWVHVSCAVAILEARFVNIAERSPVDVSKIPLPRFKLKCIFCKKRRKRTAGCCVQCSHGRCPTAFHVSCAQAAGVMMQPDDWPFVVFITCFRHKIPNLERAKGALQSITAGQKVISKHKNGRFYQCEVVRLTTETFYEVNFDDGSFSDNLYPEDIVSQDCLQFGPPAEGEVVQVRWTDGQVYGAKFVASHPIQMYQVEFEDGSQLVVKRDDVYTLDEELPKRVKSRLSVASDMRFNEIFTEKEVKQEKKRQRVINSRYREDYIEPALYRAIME
* = called active by the depositor; i = inactive; ? = inconclusive; / = not tested or not shown; ! = not active in a repeat; [ ] = another dose, or the depositor's remark. The call rests on the fitted dose curve; in most records, active means well fitted curve in the direction sought with a large enough effect; inconclusive means small, poorly fitted or top-dose-only effect, or another doubt; inactive means no such curve, though single readings can be large; an effect the other way counts as inactive or inconclusive. Potency means the concentration at half of the fitted maximal effect.

SMILES	BAZ2B inh	HP1b binding inh	ALOX12 inh	G9a inh	PLK1 PBD block	JMJD2A Tudor
C[N+]1(CC#CC(O)(c2ccccc2)c2ccccc2)CCCC1	-31.7%	4.6%	?	8.91µM*	-11.2%	?
O=Cc1nc(Nc2cc(F)cc(F)c2)nc(NC2CCCC2)n1	/	/	/	/	/	-33.6%
CC(=O)OCCCN(C)CC/C=C1/c2ccccc2CSc2ccccc21	/	26.6%	34.2%	/	-12.8%	-18.0%
Cc1ccccc1N=Nc1c(C)[nH]n(C(N)=S)c1=O	-0.8%	?	?	?	?	?
O=c1c2ccccc2oc2ccc(NCCCn3ccnc3)cc12	50.1µM*	39.0%	15.9%	/	-4.2%	?
CC(=O)Nc1cccc(NC(=O)c2ccc3[nH]c(C)c(C)c3c2)c1	-25.2%	?	3.5%	-4.5%	?	-31.9%[57.1 µM]
COC(=O)c1ccccc1NC(=O)c1ccccc1SC	61.9%	40.2%	?	8.91µM*	-10.0%	26.3%
COc1cc(/C=N/N=C2/NC(=O)C(Cc3ccc(F)cc3)S2)ccc1O (configuration not stated)	2.4%	37.8%	-13.8%	21.7%	-1.5%	-9.7%
CCCC1(C(=O)OC)NC(c2ccc(OC)c(OC)c2)C2C(=O)N(c3ccc4c(c3)OCO4)C(=O)C21 (configuration not stated)	-3.4%	27.2%	0.0%	?	-1.5%	-9.6%
CC(C)Cc1ccc(CN2CCCC(NC(=O)c3ccoc3)C2)cc1 (configuration not stated)	-35.2%	6.6%	-29.9%	?	-2.3%	-28.5%
CC(C)(C)c1ccc(OCC(=O)NNC(=S)NC(=O)c2ccccc2[N+](=O)[O-])c(Br)c1	-26.2%	?	?	44.7µM*	0.0%	?
CN(C(=O)COC(=O)c1ccc(C#N)cc1)c1ccccc1	-21.1%	46.4%	-18.8%	50.1µM*	-1.5%	-9.5%
Cc1nnc(SCC(=O)NNC(=O)c2ccccc2)n1-c1ccccc1	8.1%	28.3%	24.2%	-43.6%[59 µM]	-2.7%	50.1µM*
Cn1c(=O)n(C)c2cc(N3CCOCC3)c(NC(=O)COc3ccc(Cl)cc3)cc21	/	/	13.1%	/	/	/
Cc1c(Cl)cccc1NC(=O)Nc1ccn(C)n1	2.7%	24.4%	10.1%	-6.7%[59 µM]	-4.3%	-16.3%
COC(=O)CN1C(=S)N(c2ccc(Cl)cc2)C(=O)C1CC(=O)Nc1ccc(F)cc1 (configuration not stated)	3.4%	13.8%	?	50.1µM*	-19.8%	-23.2%
CCC(C)NC(=O)C1CCC(CNS(=O)(=O)c2ccc3c(c2)N(C(C)=O)CCO3)CC1 (configuration not stated)	-11.3%	-0.9%	4.2%	83.2%	26.7µM*	?
O=C1NC(=S)N/C1=C/C=C/c1ccccc1	-12.4%	31.2%	-19.6%	-29.6%	-0.2%	-12.5%
COc1ccc(NC(=O)CCC(=O)N/N=C/c2ccc([N+](=O)[O-])s2)cc1	?	14.7%	-21.3%	-5.6%[59 µM]	-14.0%	-29.3%
Cc1ccccc1Nc1nc(CSc2nnc(-c3ccoc3C)n2C)cs1	?	3.2%	-21.3%	39.8µM*	-17.2%	-33.7%
CN(C)c1ccc(/C=N/NC(=O)c2nonc2N)cc1[N+](=O)[O-]	-32.0%	?	0.5%	-12.6%	26.7µM*	-27.1%[11.4 µM]
C=C1CN(CC(=O)OC)S(=O)(=O)c2ccccc21	-6.8%	-16.7%	-11.8%	-11.0%[59 µM]	-20.7%	89.1µM*!
COc1cccc(C=NN2CCCCCC2)c1OC	/	?	?	/	-5.4%	56.2µM*
CC(C)(C)C(=O)/C=c1/[nH]c(=O)/c(=C/c2ccccc2OC(F)F)s1	/	/	-1.3%	/	/	/
O=c1[nH]c2sc3c(c2c2nc(-c4ccccc4)nn12)CCC3	/	/	-4.6%	/	/	/
SMILES	BAZ2B inh	HP1b binding inh	ALOX12 inh	G9a inh	PLK1 PBD block	JMJD2A Tudor
CCOc1ccc(C(=O)c2cn(Cc3ccccc3OC)c3cc4c(cc3c2=O)OCCO4)cc1	?	22.1%	-13.5%	-22.8%[59 µM]	/	-23.2%
O=C(CC1C(=O)NCCN1Cc1cccc(F)c1)NCCCOc1cccnc1 (configuration not stated)	-11.5%[57.1 µM]	13.7%	11.6%	?	23.8µM*	?
Cc1c(S(=O)(=O)c2ccccn2)c(N)n(Cc2cccc(Cl)c2)c1C	-30.1%	36.5%	?	28.2µM*	-12.8%	-24.6%
O=C(CCCN1C(=O)/C(=C/c2ccc(F)cc2)SC1=S)NCCCn1ccnc1	22.4µM*	?	?	?	-12.8%	?
CCCCCn1cnc2c1c(=O)[nH]c(=O)n2CCCC	/	/	-10.1%	/	/	/
Cc1cc(OCCOCCN2CCCC2)ccc1C(C)C	?	19.0%	?	20µM*	-12.9%	5.01µM*
CCC(C(=O)NCCC1=CCCCC1)n1nc(C)c2c(C)n(-c3ccccc3)nc2c1=O (configuration not stated)	-26.6%	4.5%	23.7%	44.4%	26.7µM*	?
O=C(CN1CCN(C(=O)c2ccco2)CC1)Nc1cccc(S(=O)(=O)N2CCCC2)c1	7.0%	22.0%	-31.8%	?	-6.8%	-13.6%
CN(Cc1ccccn1)C(=O)CC1C(=O)NCCN1Cc1cccc(Oc2ccccc2)c1 (configuration not stated)	-31.5%	12.0%	-10.3%	44.7µM*	-30.1%	-14.6%
CCN1C(=O)/C(=C2\C=Cc3cc(C)ccc3N2CC)OC1=S	?	?	21.4%	?	1.0%	?
COc1ccc(C(=O)Oc2c(OC)cc(C(=S)N3CCOCC3)cc2OC)cc1OC	-12.3%	?	?	-9.0%[0.501 µM]	21.2µM*	?
COc1ccccc1C(=O)COC(=O)Cn1nc(C)c([N+](=O)[O-])c1C	-5.6%	24.6%	-7.6%	?	-2.3%	-11.5%
CCCSc1nsc(NC(=O)CCC)n1	2.4%	53.1%	0.1%	1.3%[59 µM]	-15.5%	-6.8%
O=C(Nc1cccc(C(=O)Nc2ccc(Cl)cn2)c1)c1ccccc1	-22.6%	18.0%	0.0%	21.1%	0.8%	-12.3%
CCOc1cc2c(cc1C(C)(C)C)NC(=O)CS2	-2.5%	31.8%	0.0%	-3.0%[12.7 µM]	-0.1%	2.4%
CC(C)=NNc1ncnc2nc[nH]c12	/	33.8%	12.3%	/	0.2%	25.1µM*
COc1ccc(C(=O)Nc2ccc3c(c2)nc2n3CCSC2)cc1	-26.2%	-0.5%	1.8%	50.1µM*	-8.8%	-6.6%
COc1ccc(NC(=O)CCNS(=O)(=O)c2ccc3c(c2)CC(C)N3C(C)=O)cc1 (configuration not stated)	-7.9%	40.8%	-0.9%	58.9%[59 µM]	-14.4%	-12.8%
